# Screens as filed in PubChem BioAssay.
# A selection: hits, their analogues and other compounds. The true share with any hit is near 1.6%.
# FUS yeast rescue: suppressors of FUS proteinopathy in yeast | S. cerevisiae FUS-expressing, growth rescue, OD600, 24 h | Potency, µM (highest dose often 76.6 µM), hits mostly activators | actives 0.24% (n = 390,000) | AID 1347120; note: nearly all actives have a fitted effect of over 55% in size
#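 Compound concentration series was pinned onto galactose-induced FUS-expressing yeast seeded at OD 0.005. Plates sat 24hr at 30C; absorbance at 600 nm gave growth. DMSO served as background control.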
# gsp agonist: agonists of gsp mutant (McCune-Albright syndrome); Potency, µM (titrated, usually from 76.9 µM), most hits filed as activators; actives 0.13% (n = 340,000); gsp mutant cells, cAMP HTRF, 30 min; AID 624287; active = well fitted activation curve with a large enough effect; inconclusive = small, poorly fitted or top-dose-only effect, or another doubt; inactive = no such curve, though single readings can be large or run the other way; cell line not stated here;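 note: phosphodiesterase inhibitor Ro 20-1724 added with compounds to block cAMP breakdown; nearly all actives have a fitted effect of over 60% in size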
#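 Cells stably selected in G418 were plated at 2000/well, grown 16-24 hr, then given compounds in DMSO with the PDE inhibitor […] (300 uM solution added) for 30 min at 37C; cAMP was read by HTRF.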
# 12-LOX inh: blocks human arachidonate 12S-lipoxygenase; P18054; purified 12hLO, xylenol orange hydroperoxide absorbance; Potency, µM (doses to about 108 µM), hits mostly inhibitors; actives 1.1% (n = 580,000); AID 1671190
# Target sequence (P18054 whole entry, looked up): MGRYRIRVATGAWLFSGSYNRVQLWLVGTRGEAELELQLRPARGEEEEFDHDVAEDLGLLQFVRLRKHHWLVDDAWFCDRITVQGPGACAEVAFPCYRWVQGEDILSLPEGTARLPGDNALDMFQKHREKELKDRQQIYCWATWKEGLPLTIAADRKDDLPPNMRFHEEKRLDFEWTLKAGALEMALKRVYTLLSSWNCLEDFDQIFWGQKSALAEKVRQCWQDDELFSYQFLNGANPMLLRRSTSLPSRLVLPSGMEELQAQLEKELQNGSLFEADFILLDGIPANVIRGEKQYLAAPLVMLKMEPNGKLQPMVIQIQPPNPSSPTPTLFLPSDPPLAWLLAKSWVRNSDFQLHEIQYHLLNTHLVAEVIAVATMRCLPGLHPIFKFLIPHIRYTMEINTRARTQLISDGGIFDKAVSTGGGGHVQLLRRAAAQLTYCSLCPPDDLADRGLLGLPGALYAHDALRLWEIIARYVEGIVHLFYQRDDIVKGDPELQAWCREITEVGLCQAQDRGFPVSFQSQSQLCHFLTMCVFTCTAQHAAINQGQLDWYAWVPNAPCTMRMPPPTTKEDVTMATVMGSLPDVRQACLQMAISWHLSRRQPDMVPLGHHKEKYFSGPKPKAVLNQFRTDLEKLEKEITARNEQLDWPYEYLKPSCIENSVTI
#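 Hydroperoxide product was detected by ferrous iron/xylenol orange as the 573 to 405 nm absorbance ratio. Arachidonic acid at 40 uM (final) was turned over for 30 min at room temperature by 150 nM human 12hLO, pH 7.0 Hepes buffer, after 15 min compound preincubation.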
# gsp antag: antagonizes gsp, the McCune-Albright syndrome mutation | gsp-mutant cells, cAMP HTRF, 30 min | Potency, µM (highest dose often 76.9 µM), most hits filed as inhibitors | actives 0.4% (n = 340,000) | AID 624288; calls by dose curve; cell line not stated here;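 note: intracellular cAMP measured with PDE inhibitor Ro 20-1724 present during compound exposure; nearly all actives have a fitted effect of over 65% in size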
#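 HTRF cAMP measurement after 30 min RT detection following 30 min, 37C compound treatment alongside […] (added as 300 uM solution) in G418-selected cells seeded at 2000/well and grown 16–24 h.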
# Mito fusion act: mitochondrial division inhibition or fusion activation. AID 485298. S. cerevisiae fusion-defective mutant growth rescue, CellTiterGlo 48 h. actives 0.23% (n = 320,000). Potency, µM (titrated, usually from 46.1 µM), actives largely listed as activators; note: nearly all actives have a fitted effect of over 45% in size
#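 Luminescent cell viability in 1536-well qHTS format served as the measure of rescued growth in ts fusion-mutant S. cerevisiae cultured on non-fermentable YPEG for 48 hours at 37C.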
# Numbers stand for hits; i = inactive; ? = inconclusive; nt = not tested or not shown; [ ] = remark or other dose. Unless noted, calls come from the whole dose curve; as a rule, active = well fitted curve in the direction sought with a large enough effect; inconclusive = small, poorly fitted or top-dose-only effect, or another doubt; inactive = no such curve, though single readings can be large; an effect the other way counts as inactive or inconclusive.
SMILES,FUS yeast rescue,gsp agonist,12-LOX inh,gsp antag,Mito fusion act
CC1CCc2c(C(=O)Nc3cccc(Br)c3)csc2C1 (configuration not stated),nt,nt,i,nt,nt
Cc1ccc(CNC(=O)c2ccc(N3CC4CC(C3)[C@H]3CCCC(=O)N3C4)nc2)o1 (some centres not stated),nt,nt,i,nt,nt
CCCCCCNC(=S)NNC(=O)c1cc(-c2ccccc2)nc2ccccc12,nt,nt,i,nt,nt
O=C(c1ccc(Cl)cc1)N1CC(CO)C2(CCNCC2)C1 (configuration not stated),nt,nt,39.8µM,nt,nt
Cc1cc2cc(C(c3nnnn3Cc3ccco3)N3CCc4ccccc43)c(=O)[nH]c2cc1C (configuration not stated),?,i,?,i,i
COc1cc(Br)cc(CN2CCN(C/C=C/c3ccccc3)CC2)c1O,i,i,14µM,i,i
CC1(C)Cc2sc3c(=O)n(Cc4ccc(Br)cc4)cnc3c2CO1,nt,nt,i,nt,nt
COCCCn1c(=S)[nH]c2sc3c(c2c1=O)CCCS3,i,i[15.4 µM],44.7µM,i,i
O=C(CNc1cc(S(=O)(=O)N2CCCCC2)ccc1N1CCCCC1)Nc1ccc(F)cc1,nt,nt,10µM,nt,nt
Cc1ccc(C(=O)NC2(O)C(=O)c3ccccc3C2=O)cc1C,i,i[15.4 µM],20µM,i,i
CCc1nnc(NC(=O)C2Cc3ccccc3CN2S(=O)(=O)c2ccc(C)cc2)s1 (configuration not stated),14µM,i,i,?,i
C(#CCN1CCN(C(c2ccccc2)c2ccccc2)CC1)COCc1ccccc1,nt,nt,i,nt,nt
CCOc1cc(/C=C/C(=O)c2ccccc2Cl)cc(Cl)c1O,nt,nt,35.5µM,nt,nt
Cn1c(-c2cccc([N+](=O)[O-])c2)cnc1NCc1ccc(C#N)cc1,i,i,?,i,i
Cc1ccc(NC(=O)c2ncoc2-c2cccc(Cl)c2)cc1F,nt,nt,i,nt,nt
CNc1c(NC(=O)CCc2ccccc2)c(=O)oc2ccccc12,nt,nt,i,nt,nt
O=C1ON=C(c2ccccc2)/C1=C/c1ccccc1,i,?,6.3µM,i,i
CC1(C)CC(N2CCN(Cc3ccccc3)CC2)=CC(=[N+]2CCCCC2)C1,i,i[15.4 µM],i,i,i
COc1cc(/C=N/NC(=O)c2nnn(-c3nonc3N)c2-c2cccs2)ccc1O,i,i,i,22.4µM,i
CCCCCCCCN1C(=O)[C@H](CC(=O)NCc2cccs2)C[C@@]2(C(=O)OC)CC(C)(C)CC=C12,i,nt,i,nt,nt
O=C(C1=C(O)C(=O)N(CC2CCCO2)C1c1ccc(Cl)cc1Cl)c1ccco1 (configuration not stated),?,?,39.8µM,i,i
O=C(CSc1nnc(-c2ccco2)c(-c2ccco2)n1)c1ccccc1,i,i,28.2µM,i,i
CCOCCCNC(=O)c1ccc2c(c1)ncn2C1CCCC1,i,i,i,i,i
O=C(c1cc(-c2ccncc2)nc2ccc(Br)cc12)N1CCN(Cc2ccc3c(c2)OCO3)CC1,i,i[15.4 µM],i,28µM,i
O=C1C=CC(=O)C(C2=C3C(=O)N(CCc4ccccc4)CC(=O)N3CCC2)=C1,nt,i,40µM,i,i
SMILES,FUS yeast rescue,gsp agonist,12-LOX inh,gsp antag,Mito fusion act
Cc1cccc(NC(NC(=O)c2ccccc2C)C(Cl)(Cl)Cl)c1 (configuration not stated),nt,nt,i,nt,nt
O=C(O)CN1C(=O)/C(=C\c2cc(Br)ccc2OCc2ccc(F)cc2)SC1=S,i,i,2.5µM,i,i
Cc1ccc(C)c(NC(=O)CN2CCN(Cc3ccco3)CC2)c1,nt,nt,i,nt,nt
CC(=O)c1ccc(C)cc1,nt,nt,i,nt,nt
O=C(/C=C/c1cccs1)Nc1cccc(NC(=O)/C=C/c2cccs2)n1,i,i,i,i,14.1µM
CCOc1cc(CNCC(C)O)ccc1OCc1ccc(C)cc1 (configuration not stated),nt,nt,i,nt,nt
CCOC(=O)c1sc(NC(=O)Nc2ccccc2F)nc1C,i,i,i,i,i
O=C(NC1CCN(Cc2ccccc2)CC1)c1ccccc1,i,i,i,i,i
CCOC(=O)c1ccc(S(=O)(=O)NCc2ccco2)cc1,nt,nt,i,nt,nt
N#CC1=C2SCN(Cc3ccccc3)CN2C(=O)CC1c1ccc2c(c1)OCO2 (configuration not stated),i,i,40µM,i,i
COc1ccc(Cl)cc1-n1nnc(C(=O)Nc2cccc(C(F)(F)F)c2)c1C,nt,nt,i,nt,nt
